From PubChem BioAssay
The list is not random: actives were taken first. Their share in the collection is about 3.3%.
HGIII-sPLA2 inh: Inhibits HGIII-sPLA2 liposome hydrolysis, primary screen; Q9NZ20; QFRET BODIPY PC-A2 liposome hydrolysis, fluorescence; inhibition, % at 12.2 µM; 370,000 compounds, 0.56% hits; AID 743126;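 active = inhibition above mean plus 3 SD of compounds lying within the high and low control bounds, cut at about 19% in these data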;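 also: 0% = median of test compound wells and 100% = no enzyme DMSO wells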
UBC13 polyUb: human UBC13 polyubiquitination inhibition; P61088; UBC13 polyubiquitin chain formation, TR-FRET; inhibition, % at 20 µM; 330,000 compounds, 0.47% hits; AID 485273; in the data active = inhibition above about 45%, passing the limit was not always enough
Target sequence (P61088 whole entry, looked up): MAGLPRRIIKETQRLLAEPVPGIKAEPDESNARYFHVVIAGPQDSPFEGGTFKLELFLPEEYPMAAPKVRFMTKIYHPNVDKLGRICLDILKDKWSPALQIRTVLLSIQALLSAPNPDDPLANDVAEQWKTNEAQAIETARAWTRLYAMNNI
GRIN3A LBD mod: modulates the human NR3A ligand-binding domain; NR3A LBD differential scanning fluorimetry, Tm shift; 0% = protein alone, 100% = glycine-bound protein; Tm shift relative to glycine control, % at 25 µM; 340,000 compounds, 2.5% hits; AID 1259313;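 active = melting temperature shift of at least 10% of the positive control shift, at one fixed dose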
SUMO HTRF inh: inhibitors of human SUMOylation (UBC9) | 290,000 compounds, 0.36% hits | HTRF SUMOylation assay, SAE1/SAE2 + UBC9, in vitro | P63279 | inhibition, % at 35 µM; in the data active = inhibition above about 50%, passing the limit was not always enough
Target sequence (P63279 whole entry, looked up): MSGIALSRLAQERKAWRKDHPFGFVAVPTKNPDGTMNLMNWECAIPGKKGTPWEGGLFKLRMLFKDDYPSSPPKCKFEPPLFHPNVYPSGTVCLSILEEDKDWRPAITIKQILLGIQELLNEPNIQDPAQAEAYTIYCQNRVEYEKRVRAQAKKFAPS
The depositor's hits bear a star; · = not tested or not shown.

SMILES | HGIII-sPLA2 inh | UBC13 polyUb | GRIN3A LBD mod | SUMO HTRF inh
C[C@H]1[C@@H](N(C)C)CC[C@@]23CCCN2C(=O)CCC[C@@H]13 | 2 | · | · | ·
CCOC(=O)c1ccc(NC(=O)Oc2cc(C)c(Cl)cc2C(C)C)cc1 | 13 | 7 | 15* | 14
COC(=O)[C@H]1C[C@]2(C(C=C(C)C)S(=O)(=O)c3ccccc3)c3ccccc3N[C@H]2N1 (some centres not stated) | 6 | · | · | ·
CC(=O)Oc1ccc(-c2csc(Nc3ccc(Cl)cn3)n2)cc1 | -12 | 5 | 32* | -1
Fc1cc(Br)ccc1NC(=S)NCCc1ccccc1 | 3 | 0 | 30* | 12
CN1C[C@]2(C=C3CCCCC3n3c(=O)n(-c4ccccc4)c(=O)n32)N(C(=O)OCc2ccccc2)C1=NC(=O)c1ccccc1 (some centres not stated) | -4 | · | · | ·
CCOC(=O)c1ccc(NC(=O)Nc2ncc(Cl)cc2Cl)cc1 | · | -1 | · | 1
COC(=O)Nc1ccc(S(=O)(=O)N2CCC(C)CC2)cc1 | -2 | 8 | 13* | 16
CC1Oc2ccccc2C=C1/C=N/NC(=O)c1ccccc1O (configuration not stated) | -21 | -4 | 13* | 12
O=C1c2cccc3cc(Br)cc(c23)C(=O)N1Nc1ccc(Br)cc1 | 1 | -5 | 6 | 4
Cn1nccc1NC(=O)Nc1cccc(Cl)c1 | 2 | -1 | 7 | 59*
O=C(Nc1ccc(Br)cc1)NC1CCCCCCC1 | -3 | -2 | 11* | -2
COc1ccc(N2CCN(C(=S)Nc3ccc(C)cc3C)CC2)cc1 | 5 | -1 | -2 | 27
C[C@@H]1CN([C@H](C)CO)C(=O)c2cc(NC(=O)Nc3ccc(C(F)(F)F)cc3)ccc2O[C@H]1CN(C)S(=O)(=O)c1ccccc1 | -39 | -10 | 22* | ·
O=C(N/N=C/c1c[nH]c2ccccc12)C1CC1c1ccccc1 (configuration not stated) | -33 | 12 | 10* | -9
Oc1cnn(-c2ccccc2)c1 | -2 | 6 | 15* | -3
O=C(Nc1c(-c2ccc(F)cc2)nc2ncccn12)c1ccc(F)cc1 | 0 | · | · | ·
Cc1c(C(=O)N/N=C/c2ccccc2Cl)[nH][nH]c1=O | 2 | · | · | ·
Cc1ccc(S(=O)(=O)Nc2nc(C)c(NC(=O)OCCCl)s2)cc1 | 6 | 12 | 3 | 2
COc1cccc(NC(=O)Cc2ccccc2)c1 | -4 | 7 | 10* | 8
Cc1cc(O)c(-c2cc(C(=O)Nc3ccc(S(=O)(=O)N4CCOCC4)cc3)[nH]n2)cc1C | -53 | -3 | 32* | -10
O=C(CCCN1C(=O)/C(=C/c2cccs2)SC1=S)Nc1ccccc1O | -14 | -9 | 10* | -3
COc1cc(/C=N/NC(=O)CCC(=O)Nc2ccc(Br)cc2)ccc1O | -5 | 5 | -5 | -5
Cc1ccc(C)c(NC(=O)c2ccccc2NS(=O)(=O)c2cc([N+](=O)[O-])ccc2C)c1 | 4 | -19 | 17* | 8
COc1ccccc1/C=C1\SC(=S)N(CCC(=O)NNC(=O)c2ccccc2O)C1=O | · | -16 | 11* | 24
SMILES | HGIII-sPLA2 inh | UBC13 polyUb | GRIN3A LBD mod | SUMO HTRF inh
Cc1ccccc1CN1CCCCC(NC(=O)c2ccc(COc3ccccc3)cc2)C1=O (configuration not stated) | -1 | · | · | ·
COc1cc(/C=C/c2nc(N)nc(-c3ccccc3O)n2)cc(OC)c1OC | -7 | 16 | 0 | 2
COc1ccc(Nc2cc(C)c3cc([N+](=O)[O-])ccc3n2)cc1 | 4 | -44 | 28* | 3
Cc1ccc(NC(=S)NCCSc2ccc(Cl)cc2)cc1 | -1 | 1 | 18* | -16
COc1cc2c(cc1NC(=O)CSc1nnc(-c3ccccn3)n1-c1ccccc1)oc1ccccc12 | -2 | · | · | ·
N#C/C(=C\c1c[nH]c2ccccc12)C(=O)Nc1ncc(Cc2ccc(Cl)cc2Cl)s1 | -6 | -17 | 38* | -8
CC(=O)NNc1nc2ccccc2s1 | 5 | 4 | -14 | 6
CC(=O)Nc1ccc(N2C(=O)c3ccc(C(=O)Nc4nnc(SCc5ccc(F)cc5)s4)cc3C2=O)cc1 | 0 | -51 | 10* | 32
O=C(CCc1ccccc1)N[C@H]1[C@@H](OC(=O)c2ccco2)CCC[C@]12C(=O)N(Cc1ccccc1)c1ccccc12 | -3 | · | · | ·
COc1ccc(/C=C2\C(=O)N(c3c(Cl)cc(Cl)cc3Cl)N=C2NC(=O)c2cccc([N+](=O)[O-])c2)cc1 | · | · | 13* | 13
CCCCNS(=O)(=O)c1ccc(NC(=O)C2CCCO2)cc1 (configuration not stated) | 2 | 6 | 12* | 14
Cc1cc(NC(=O)c2oc3ccccc3c2C)ccc1-n1cnnn1 | -21 | 8 | 23* | 4
COC(=O)C1CN(Cc2cn(Cc3ccccc3)nn2)CCS(=O)(=O)N1Cc1ccc(F)cc1 (configuration not stated) | 8 | · | · | ·
Cc1ccc(-n2c(C)cc(C(=O)CN3CCOCC3)c2C)cc1C | 0 | -8 | 18* | 25
O=C(NCCCc1ccccc1)c1cccc(NC(=O)c2ccccc2)c1 | -12 | · | -3 | ·
CC(C)C(=O)Nc1cccc(NC(=S)NC(=O)c2ccc(Cl)cc2)c1 | -4 | -2 | -9 | -5
Cc1ccc(Oc2nc(C(F)(F)F)nc3ccccc23)cc1 | -3 | 0 | -1 | -2
O=C(O)c1ccc(CN(c2ccccn2)S(=O)(=O)c2ccccc2)cc1 | -3 | -3 | 1 | 8
O=C(Nc1cccc(O)c1)c1c(O)c2ccccc2[nH]c1=O | -9 | 19 | 44* | 13
O=C(NC(=S)Nc1ccccc1)C1CCCCC1 | 3 | -3 | 0 | 5
CCCCNC(=O)C1CCCN1C(=O)Nc1cc(Cl)cc(Cl)c1 (configuration not stated) | 7 | · | · | ·
COc1ccc(C(=O)OCCCN(C)C2CN(Cc3cn(Cc4cccc(F)c4)nn3)S(=O)(=O)C2)cc1OC (configuration not stated) | -1 | · | · | ·
COc1ccc(C(=O)Nc2ccccc2C(N)=O)cc1 | -1 | -8 | 5 | 10
COC(=O)[C@]12C[C@H](CC(=O)N3CCCC3)C(=O)N(Cc3ccc(Cl)cc3Cl)C1=C[C@H](C1CCCC1)O[C@@H]2C | 0 | · | · | ·
COc1ccc(N(C)S(=O)(=O)c2cccc(C(=O)Nc3ccc(OC)nc3)c2)cc1 | -6 | -3 | · | 6
SMILES | HGIII-sPLA2 inh | UBC13 polyUb | GRIN3A LBD mod | SUMO HTRF inh
N#Cc1ccccc1NC(=O)C1SC(=Nc2ccccc2)C(C(=O)Nc2ccc(Cl)cc2)=C1N (configuration not stated) | 0 | -11 | 22* | -19
CS(=O)(=O)c1ccc2nc(NC(=O)Nc3cccc(Cl)c3)sc2c1 | -12 | 8 | 22* | 22
O=C(O)c1cc(C(=O)O)cc(-c2ccc(/C=c3/sc4nc5ccccc5n4c3=O)o2)c1 | · | · | 10* | 15
Cc1cccc(NC(=O)Nc2ccc(Cl)c(Cl)c2)n1 | 6 | -1 | 3 | 4
CCOC(=O)[C@@]12CN(C(=O)OC(C)(C)C)CC=C1N(Cc1ccc(OC)cc1)C(=O)[C@H]2CC(=O)NCCCN1CCCC1=O | 4 | · | · | ·
Nc1ncnc2c1ncn2[C@@H]1O[C@H](CNCc2cccc(C#Cc3ccccc3)c2)[C@@H](O)[C@H]1O | -1 | · | 13* | ·
